For assay [1], the target named is Lysosomal acid glucosylceramidase (Homo sapiens) (UniProt P04062). The experiment in a line: Glucocerebrosidase-p2 (AID 348; in the data active = potency below about 10 µM; note: potency is the fitted concentration of half-maximal effect). Conditions: purified GBA, blue fluorogenic substrate, 40 min. The method, boiled down:
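Normal human glucocerebrosidase (0.2 nM) with blue fluorogenic substrate (80 uM final) in citrate/phosphate pH 5.9 with 10mM sodium taurocholate, 0.01% tween-20; 40 min RT, NaOH/glycine stop; fluorescence Ex 365/Em 440; AC50 from a titration from 0.6 nM upwards.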

Assay [2] in a line: AP1 Signaling Pathway (AID 357). Note: % is set by controls: 0 for no effect and ±100 for the full control effect. The note with it: ME-180 AP-1-bla reporter, EGF-induced, beta-lactamase ratio, 5 h; at 7.69 µM (top of the series) unless noted. Put shortly: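 A ratiometric CCF4 readout (405 nm excitation; 460 and 530 nm emission) quantified AP-1-driven beta-lactamase in ME-180 cells after 5 h with compound and EC50 EGF; AC50 values were derived for activators and inhibitors.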

Assay [3] has as its target Cytochrome P450 1A2 (Homo sapiens) (UniProt P05177). In words: p450-cyp1a2 (AID 410; calls by dose curve; note: potency is the fitted concentration of half-maximal effect;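 for activity change, negative = inhibition: -100% = full effect of reference inhibitor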). Conditions: recombinant CYP1A2, luciferin-ME demethylation, luminescence; series mostly up to 57 µM. Put shortly: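 20nM CYP1A2, 100uM Luciferin-ME (=Km), 100mM KPO4; cpd 10 min RT; +NADPH regen, 60 min RT; stop/detect 20 min; luminescence. Normalized to furafylline 57 uM = full inhibition.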

Assay [4] in a line: NFAT Signaling Pathway (AID 444).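 Note: carbachol stimulus at about its EC50 of 1 µM final; % is set by controls: 0 for no effect and ±100 for the full control effect.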 Conditions: Jurkat NFAT-bla M1, carbachol, beta-lactamase ratio, 5 h; at 7.69 µM (top of the series) unless noted. Put shortly: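 Jurkat cells carrying an NFAT-driven β-lactamase reporter and co-transfected muscarinic M1 receptor were treated with compound plus carbachol (1 uM final, an EC50 level) for 5 h at 37 °C. CCF4 loading followed for 1 h at RT; 460/530 nm ratio gave %activity.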

A short description of assay [5]: Stat Signaling Pathway (AID 446).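 Note: ME-180 cervical cancer cells given 40 pM IL-6 alongside compound; SIE-controlled beta-lactamase reporter measured as 460/530 nm FRET emission ratio; % is set by controls: 0 for no effect and ±100 for the full control effect.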 The note with it: ME-180 (cervical carcinoma) SIE beta-lactamase reporter, IL-6 stimulated, 5 h; at 7.69 µM (top of the series) unless noted. The method, boiled down:
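Overnight-plated ME-180 cells bearing a STAT Inducible Element beta-lactamase reporter; 5 h co-exposure to compound and 40 pM IL-6; values normalized to 300 pM IL-6 and 125 nM JAK inhibitor controls.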

Assay [6] concerns the target Glucocorticoid receptor (Homo sapiens) (UniProt P04150). The experiment in a line: GR-GFP Redistribution (AID 450;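 active = compounds whose dose series gives a full or clear partial fitted curve of increased nuclear translocation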; note: potency is the fitted concentration of half-maximal effect). The note with it: U2OS GR-GFP nuclear translocation, laser cytometry, 2 h.
The target is the same in assay [7]. In words: GR-EFC Redistribution (AID 451; calls by dose curve; note: potency is the fitted concentration of half-maximal effect). The note with it: CHO-K1 GR-EFC translocation, beta-gal luminescence, 2 h. The method, boiled down:
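CHO-K1 cells stably expressing nuclear-localized β-gal enzyme acceptor and GR fused C-terminally to the enzyme donor fragment; ligand-driven nuclear translocation restores β-gal by complementation. Compounds titrated up to 46 uM final, 2 h at 37 °C; luminescence read.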

In assay [8] the target is Mitogen-activated protein kinase 10 (Mus musculus) (UniProt Q61831). In words: JNK3 AlphaScreen Assay (AID 530).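 Note: kinase came from lysate of stimulated human HepG2 cells; signal reports phosphorylation of biotinylated GST-cJun 1-79 at Ser73 with 10 µM ATP; % is set by controls: 0 for no effect and ±100 for the full control effect.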 The note with it: JNK3 lysate, c-Jun phosphorylation; series mostly up to 57.1 µM. Put shortly:
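Biotinylated GST-cJun(1-79) served as substrate for JNK3 in HepG2 lysates stimulated with IL-1beta and TNF-alpha. ATP was 10 uM final, pH 7.6. Ser73 phosphorylation was quantified by AlphaScreen (680 nm excitation).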

Assay [9] concerns the target 3',5'-cyclic-AMP phosphodiesterase 4B (Homo sapiens) (UniProt Q07343). The experiment in a line: qHTS Assay for Inhibitors of PDE-IV (AID 607; active = well fitted activation curve with a large enough effect in the main read-out, with a control signal flat, not every such curve was filed as active; note: % of control where 0% means no effect). The note with it: HEK293 ACTOne CNG channel cells, membrane potential fluorescence; series mostly up to 22.9 µM. The method, boiled down: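 Live HEK293 cells with a modified cyclic nucleotide-gated (CNG) channel report intracellular cAMP via membrane-potential dye fluorescence (ex 535/em 590 nm). Endogenous PDE-IV was targeted. Compounds were tested at up to 22.9 uM final; RO 20-1724 100 uM served as control.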
On the technique in general: Quantitative high-throughput screening tests each substance at several concentrations.

For assay [10], the target named is Cytochrome P450 3A4 (Homo sapiens) (UniProt P08684). The experiment in a line: qHTS Assay for Activators of Cytochrome P450 3A4 (AID 885; active = well fitted curve in the direction sought with a large enough effect; an effect the other way counts as inactive or inconclusive; note: nearly all actives have a fitted effect of over 65% in size). The note with it: recombinant CYP3A4, Luciferin-PPXE luminescence, 60 min; series mostly up to 57.1 µM. Put shortly:
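Using 20nM recombinant human CYP3A4 in potassium phosphate (200mM), substrate Luciferin-PPXE at 25uM, luminescent luciferin detection followed a 60-min RT NADPH reaction; data scaled to 57 uM ketoconazole.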

Assay [11] concerns the target Cytochrome P450 2C19 (Homo sapiens) (UniProt P33261). The experiment in a line: qHTS Assay for Inhibitors and Substrates of Cytochrome P450 2C19 (AID 899; active = well fitted curve in the direction sought with a large enough effect; an effect the other way counts as inactive or inconclusive; note: potency is the fitted concentration of half-maximal effect; nearly all actives have a fitted effect of over 60% in size). The note with it: recombinant CYP2C19, luciferin-H EGE luminescence; series mostly up to 57.1 µM. The method, boiled down:
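NADPH-dependent conversion of Luciferin-H EGE (10uM, at KM) by 5nM enzyme in 50mM KPO4, 60 min at 37C following 10 min compound preincubation. Stopped with luciferin detection buffer; luminescence read after 20 min.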

The nature of assay [12]: Primary qHTS for small molecule stabilizers of the endoplasmic reticulum resident proteome: Secreted ER Calcium Modulated Protein (SERCaMP) assay (AID 1508630; active = well fitted curve in the direction sought with a large enough effect; an effect the other way counts as inactive or inconclusive; note: % is set by controls: 0 for no effect and ±100 for the full control effect). The note with it: SH-SY5Y GLuc-SERCaMP (Gaussia luciferase released on ER calcium loss) secretion, thapsigargin, luminescence; series mostly up to 38.4 µM. The method, boiled down: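 The SH-SY5Y reporter protocol was run at 3 concentrations up to 38.3 uM (primary) or 11 concentrations (follow-up): 16 h compound, 100 nM thapsigargin for 4 h, then extracellular luciferase luminescence.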

The target of assay [13] is Cytochrome P450 3A4 (Homo sapiens) (UniProt P08684). In words: qHTS Assay for Inhibitors and Substrates of Cytochrome P450 3A4 (AID 884; active = well fitted curve in the direction sought with a large enough effect; an effect the other way counts as inactive or inconclusive; note: potency is the fitted concentration of half-maximal effect; nearly all actives have a fitted effect of over 50% in size). Conditions: recombinant CYP3A4, Luciferin-PPXE luminescence; series mostly up to 57.1 µM. The method, boiled down:
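Luminescent readout of luciferin produced by CYP3A4 (20 nM) dealkylation of Luciferin-PPXE, 25 uM (its KM). NADPH-driven reaction ran 60 min at RT after 10 min compound preincubation; data scaled to 57 uM ketoconazole as 100% inhibition.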

For assay [14], the target named is Cytochrome P450 2C9 (Homo sapiens) (UniProt P11712). In words: qHTS Assay for Inhibitors and Substrates of Cytochrome P450 2C9 (AID 883; active = well fitted curve in the direction sought with a large enough effect; an effect the other way counts as inactive or inconclusive; note: potency is the fitted concentration of half-maximal effect; nearly all actives have a fitted effect of over 60% in size). The note with it: recombinant CYP2C9, luciferin-H luminescence, 60 min; series mostly up to 57.1 µM. The method, boiled down:
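A luminogenic readout tracked human CYP2C9 (10nM) converting deoxyluciferin (100uM, at KM) in 25mM KPO4 during 60 min at 37C with regenerated NADPH. Values normalized to 57uM sulphaphenazole as complete inhibition.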

A number with no mark means an inactive call. Results filed as inconclusive are left out. Activity calls are given as the source filed them. Unless noted, calls come from the whole dose curve; as a rule, active = well fitted curve in either direction with a large enough effect (not every such curve was filed as active); inconclusive = small, poorly fitted or top-dose-only effect, or another doubt; inactive = flat fitted curve, though single readings scatter. Where only a bound is given, the exact number is not on record here.

Lysosomal acid glucosylceramidase (Homo sapiens), sequence (P04062 whole entry, looked up): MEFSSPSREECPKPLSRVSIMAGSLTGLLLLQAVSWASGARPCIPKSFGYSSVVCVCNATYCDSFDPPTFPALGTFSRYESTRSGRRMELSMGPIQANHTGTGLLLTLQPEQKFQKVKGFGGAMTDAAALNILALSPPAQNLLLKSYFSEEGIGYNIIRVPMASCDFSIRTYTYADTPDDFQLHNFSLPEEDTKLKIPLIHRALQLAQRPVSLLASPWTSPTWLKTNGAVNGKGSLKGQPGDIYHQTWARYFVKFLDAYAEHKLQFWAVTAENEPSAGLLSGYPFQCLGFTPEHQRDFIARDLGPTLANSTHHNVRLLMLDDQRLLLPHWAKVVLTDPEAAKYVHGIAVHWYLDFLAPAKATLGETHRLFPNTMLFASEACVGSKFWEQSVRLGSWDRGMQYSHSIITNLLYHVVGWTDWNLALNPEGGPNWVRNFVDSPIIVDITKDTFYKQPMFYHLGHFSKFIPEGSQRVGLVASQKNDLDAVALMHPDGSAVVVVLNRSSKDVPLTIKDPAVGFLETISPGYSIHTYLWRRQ
Cytochrome P450 1A2 (Homo sapiens), sequence (P05177 whole entry, looked up): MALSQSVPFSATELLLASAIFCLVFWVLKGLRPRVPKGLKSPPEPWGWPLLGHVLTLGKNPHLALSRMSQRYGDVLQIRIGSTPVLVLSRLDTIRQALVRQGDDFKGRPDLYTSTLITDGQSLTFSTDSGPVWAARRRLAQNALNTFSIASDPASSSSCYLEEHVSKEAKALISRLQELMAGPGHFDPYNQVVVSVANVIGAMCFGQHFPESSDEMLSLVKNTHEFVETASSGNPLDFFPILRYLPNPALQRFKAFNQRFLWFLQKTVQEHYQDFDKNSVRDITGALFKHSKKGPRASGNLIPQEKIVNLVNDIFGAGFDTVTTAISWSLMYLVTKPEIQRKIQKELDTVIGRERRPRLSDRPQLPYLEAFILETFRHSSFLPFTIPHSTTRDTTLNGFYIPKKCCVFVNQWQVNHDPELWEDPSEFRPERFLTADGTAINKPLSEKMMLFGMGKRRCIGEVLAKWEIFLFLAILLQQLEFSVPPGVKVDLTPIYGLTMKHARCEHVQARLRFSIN
Cytochrome P450 3A4 (Homo sapiens), sequence (P08684 whole entry, looked up): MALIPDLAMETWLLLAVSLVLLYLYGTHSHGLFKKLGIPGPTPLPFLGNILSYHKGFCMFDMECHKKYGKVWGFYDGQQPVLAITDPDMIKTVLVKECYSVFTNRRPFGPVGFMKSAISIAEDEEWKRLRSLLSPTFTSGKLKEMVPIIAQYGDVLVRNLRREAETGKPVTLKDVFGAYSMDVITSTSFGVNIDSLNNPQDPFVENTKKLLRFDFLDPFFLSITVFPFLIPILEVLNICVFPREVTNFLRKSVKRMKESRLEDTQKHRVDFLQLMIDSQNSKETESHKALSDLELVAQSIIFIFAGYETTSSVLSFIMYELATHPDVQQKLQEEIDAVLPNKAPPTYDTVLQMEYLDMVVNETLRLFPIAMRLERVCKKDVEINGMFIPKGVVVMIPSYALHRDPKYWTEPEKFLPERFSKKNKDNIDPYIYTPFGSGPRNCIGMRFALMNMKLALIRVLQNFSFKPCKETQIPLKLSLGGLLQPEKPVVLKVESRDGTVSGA
Glucocorticoid receptor (Homo sapiens), sequence (P04150 whole entry, looked up): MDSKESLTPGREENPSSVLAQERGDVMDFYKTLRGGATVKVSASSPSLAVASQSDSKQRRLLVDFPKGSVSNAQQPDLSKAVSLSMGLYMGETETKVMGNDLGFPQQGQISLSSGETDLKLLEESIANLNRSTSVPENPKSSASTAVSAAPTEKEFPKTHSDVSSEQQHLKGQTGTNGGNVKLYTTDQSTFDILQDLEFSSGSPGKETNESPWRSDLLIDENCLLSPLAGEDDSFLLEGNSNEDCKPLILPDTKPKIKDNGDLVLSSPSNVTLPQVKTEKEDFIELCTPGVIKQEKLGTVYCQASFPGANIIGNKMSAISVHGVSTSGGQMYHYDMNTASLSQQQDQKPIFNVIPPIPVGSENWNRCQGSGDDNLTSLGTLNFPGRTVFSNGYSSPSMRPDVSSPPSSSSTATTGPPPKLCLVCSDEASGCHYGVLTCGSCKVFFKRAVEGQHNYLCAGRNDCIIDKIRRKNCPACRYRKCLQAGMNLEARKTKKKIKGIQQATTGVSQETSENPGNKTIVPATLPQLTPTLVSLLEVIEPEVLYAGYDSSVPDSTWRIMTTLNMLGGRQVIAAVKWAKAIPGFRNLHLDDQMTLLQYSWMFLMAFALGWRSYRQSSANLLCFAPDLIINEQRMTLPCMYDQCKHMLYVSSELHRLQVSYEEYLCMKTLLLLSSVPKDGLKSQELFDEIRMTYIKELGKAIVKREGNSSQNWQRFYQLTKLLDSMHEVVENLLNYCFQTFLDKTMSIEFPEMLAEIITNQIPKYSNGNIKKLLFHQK
3',5'-cyclic-AMP phosphodiesterase 4B (Homo sapiens), sequence (Q07343 whole entry, looked up): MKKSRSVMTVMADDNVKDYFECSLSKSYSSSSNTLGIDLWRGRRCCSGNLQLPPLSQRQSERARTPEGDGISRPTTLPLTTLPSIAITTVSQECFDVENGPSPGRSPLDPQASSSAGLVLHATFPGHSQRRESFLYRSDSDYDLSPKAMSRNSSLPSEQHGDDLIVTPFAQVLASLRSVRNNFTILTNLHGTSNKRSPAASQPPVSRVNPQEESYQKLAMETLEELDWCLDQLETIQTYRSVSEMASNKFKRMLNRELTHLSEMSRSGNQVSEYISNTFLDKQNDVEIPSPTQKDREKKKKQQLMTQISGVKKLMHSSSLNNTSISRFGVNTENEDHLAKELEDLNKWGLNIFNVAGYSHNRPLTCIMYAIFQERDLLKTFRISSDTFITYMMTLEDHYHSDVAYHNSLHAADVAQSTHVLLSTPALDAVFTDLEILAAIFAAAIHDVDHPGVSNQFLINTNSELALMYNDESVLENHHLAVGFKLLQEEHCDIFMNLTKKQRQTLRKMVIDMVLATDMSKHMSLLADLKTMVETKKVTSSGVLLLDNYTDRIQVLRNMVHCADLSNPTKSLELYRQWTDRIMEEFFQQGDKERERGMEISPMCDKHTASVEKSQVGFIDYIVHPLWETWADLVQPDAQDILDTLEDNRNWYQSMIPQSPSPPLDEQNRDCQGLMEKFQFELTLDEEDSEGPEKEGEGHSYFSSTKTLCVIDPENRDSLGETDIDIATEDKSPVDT
Cytochrome P450 2C19 (Homo sapiens), sequence (P33261 whole entry, looked up): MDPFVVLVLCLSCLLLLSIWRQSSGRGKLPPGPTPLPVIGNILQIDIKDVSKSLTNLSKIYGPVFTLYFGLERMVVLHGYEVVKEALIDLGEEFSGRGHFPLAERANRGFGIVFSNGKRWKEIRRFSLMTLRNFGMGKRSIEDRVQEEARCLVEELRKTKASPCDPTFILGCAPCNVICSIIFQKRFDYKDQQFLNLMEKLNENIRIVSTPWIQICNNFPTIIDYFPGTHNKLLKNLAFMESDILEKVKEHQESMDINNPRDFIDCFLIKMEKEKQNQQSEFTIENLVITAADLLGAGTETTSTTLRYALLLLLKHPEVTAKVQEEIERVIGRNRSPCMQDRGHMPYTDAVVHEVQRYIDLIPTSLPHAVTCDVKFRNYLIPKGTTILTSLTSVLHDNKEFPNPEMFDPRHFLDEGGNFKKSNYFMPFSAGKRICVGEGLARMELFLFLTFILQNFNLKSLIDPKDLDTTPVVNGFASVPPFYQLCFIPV
Cytochrome P450 2C9 (Homo sapiens), sequence (P11712 whole entry, looked up): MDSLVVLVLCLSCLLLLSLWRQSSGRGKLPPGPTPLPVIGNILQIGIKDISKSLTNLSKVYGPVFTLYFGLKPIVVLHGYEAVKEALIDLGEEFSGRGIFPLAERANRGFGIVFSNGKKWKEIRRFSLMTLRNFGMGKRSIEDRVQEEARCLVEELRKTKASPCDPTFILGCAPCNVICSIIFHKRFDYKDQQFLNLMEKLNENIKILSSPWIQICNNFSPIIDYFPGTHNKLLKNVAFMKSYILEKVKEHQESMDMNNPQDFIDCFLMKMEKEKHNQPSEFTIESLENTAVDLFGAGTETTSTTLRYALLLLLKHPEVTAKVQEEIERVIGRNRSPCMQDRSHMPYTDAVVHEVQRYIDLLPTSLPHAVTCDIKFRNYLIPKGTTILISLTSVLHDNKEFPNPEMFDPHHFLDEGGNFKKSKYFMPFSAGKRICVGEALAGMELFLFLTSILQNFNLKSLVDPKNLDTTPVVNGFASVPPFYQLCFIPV

Regarding `O=c1cnc2cnc(N3CCOCC3)nc2n1Cc1ccc(F)cc1`, the Potency in [1] is > 11.4 µM; in [3] it was 3.98 µM (active); in assay [6], > 9.22 µM; in assay [7], > 46 µM; in [11], 3.98 µM (active). Moreover, the figures for the activity change, negative = inhibition in [2] and in assay [4] were -5.88% and -6.28%, respectively. Also, in assay [5], the activity, negative = inhibition was 6.58%. Moreover, the Potency result in assay [8], in assay [9] and in [10] was “inactive” in each case. Further, in assay [12], the outcome was inactive.
With `COc1ccc(-c2nc3cnc(N4CCOCC4)nc3n(CCC#N)c2=O)cc1`, the Potency was > 11.4 µM in assay [1], 3.16 µM (active) in assay [3], > 9.22 µM in [6] and > 46 µM in assay [7]. In addition, the values for the activity change, negative = inhibition in assay [2] and in assay [4] were 3.37% and 2.6%, respectively. In [5], the activity, negative = inhibition was 16.9%. Further, the Potency entry in assay [8] and in assay [9] was “inactive” each time. For the same compound, the result in [12] was inactive.
`COc1ccc(-n2c(=O)c(C)nc3cnc(N(C)C)nc32)cc1`: the Potency in assay [1] was > 11.4 µM; in assay [3], 6.31 µM (active); in assay [6], > 9.22 µM; in assay [7], > 46 µM. The activity change, negative = inhibition in assay [2] is -8.91%; in assay [4], 5.39%. For the same compound, the activity, negative = inhibition in [5] was -5.54%. Also, the Potency entry in assay [8], in assay [9] and in assay [10] was “inactive” each time. Also, in assay [12], the outcome was inactive.
Consider `Cn1c(=O)c(-c2ccc(F)cc2)nc2cncnc21`, for which the Potency is > 11.4 µM in assay [1], 0.158 µM (active) in assay [3], > 9.22 µM in [6] and > 46 µM in assay [7]. Moreover, the activity change, negative = inhibition was -16.1% in [2] and -1.33% in [4]. Besides, the activity, negative = inhibition in [5] was -0.562%. For the same compound, the Potency entry in assay [8], in [9] and in [10] was “inactive” each time. Also, the outcome in [12] was inactive.
With `Cc1nc2cnc(Nc3ccccc3)nc2n(Cc2cccs2)c1=O`, the Potency in [1] is > 11.4 µM; in assay [3], 1.58 µM (active); in assay [6] it was > 9.22 µM; in assay [7], > 46 µM; in [13], 7.94 µM (active). Further, the activity change, negative = inhibition is 6.83% in assay [2] and 31.1% in [4]. Further, the activity, negative = inhibition in assay [5] is 10.1%. In addition, the Potency entry in [8], in [9] and in assay [10] was “inactive” throughout. Moreover, the result in [12] was inactive.
Regarding `COc1ccc(Oc2ncc3nc(-c4ccc(Cl)cc4)c(=O)n(C)c3n2)cc1`, the Potency was > 11.4 µM in assay [1], 0.631 µM (active) in assay [3], > 9.22 µM in assay [6] and > 46 µM in assay [7]. In addition, the values for the activity change, negative = inhibition in [2] and in assay [4] were -22.1% and -2.12%, respectively. The activity, negative = inhibition in assay [5] was -5.79%. Further, the Potency entry in assay [8], in [9] and in [10] was “inactive” in each case. In addition, in assay [12], the result was inactive.
Regarding `O=c1cnc2cnc(Oc3cccc(Cl)c3)nc2n1C1CC1`, the Potency was > 11.4 µM in [1]; 2.51 µM (active) in assay [3]; > 9.22 µM in assay [6]; > 46 µM in assay [7]; 6.31 µM (active) in [14]. The activity change, negative = inhibition in assay [2] is -27.3%; in assay [4], 0.268%. Further, the activity, negative = inhibition in [5] is -9.7%. Moreover, the Potency entry in assay [8] and in assay [9] was “inactive” throughout. Further, the result in assay [12] was inactive.
Take `Cc1nc2cnc(Oc3ccccc3)nc2n(CCC#N)c1=O`: the Potency in [1] was > 11.4 µM; in assay [3] it was 20 µM (active); in assay [6], > 9.22 µM; in assay [7], > 46 µM. Moreover, the activity change, negative = inhibition in assay [2] was -21.9%; in [4], -8.6%. Further, the activity, negative = inhibition in [5] was -6.56%. In addition, the Potency entry in [8], in [9] and in [10] was “inactive” each time. In [12], the result was inactive.
As to `COc1ccc(-n2c(=O)c(C)nc3cncnc32)cc1`, the Potency in assay [1] is > 11.4 µM; in [6], > 9.22 µM; in [7], > 46 µM; in assay [13], 5.01 µM (active). Besides, the figures for the activity change, negative = inhibition in [2] and in [4] were -7.74% and 7.82%, respectively. Besides, the Potency result in assay [3], in [8], in assay [9] and in [10] was “inactive” each time. Also, in [5], the activity, negative = inhibition was -15.1%. The result in [12] was inactive.
Turning to `COc1ccc(-n2c(=O)c(-c3ccc(Cl)cc3)nc3cncnc32)cc1`, the Potency in assay [1] was > 11.4 µM; in [3] it was 5.01 µM (active); in assay [6] it was > 9.22 µM; in [7] it was > 46 µM. In addition, the activity change, negative = inhibition in [2] is -19.6%; in [4], -2.56%. Moreover, the activity, negative = inhibition in [5] is -6.47%. Besides, the Potency result in [8] and in [10] was “inactive” in each case. Also, the outcome in assay [12] was inactive.
For `COc1ccc(Oc2ncc3nc(C)c(=O)n(CCC#N)c3n2)cc1`, the Potency in assay [1] is > 11.4 µM; in assay [3] it was 25.1 µM (active); in assay [6], > 9.22 µM; in assay [7] it was > 46 µM. The activity change, negative = inhibition in assay [2] is -15.5%; in [4] it was 8.56%. For the same compound, the activity, negative = inhibition in assay [5] is -12.9%. Besides, the Potency entry in assay [8] and in assay [9] was “inactive” throughout. In assay [12], the outcome was inactive.
In the case of `CN(C)c1ncc2ncc(=O)n(C)c2n1`, the Potency in [1] is > 11.4 µM; in assay [3] it was 6.31 µM (active); in assay [6] it was > 9.22 µM; in [7], > 46 µM. In addition, the activity change, negative = inhibition was -20.1% in assay [2] and 0.153% in assay [4]. The activity, negative = inhibition in assay [5] was -5.5%. The Potency entry in [8] and in [9] was “inactive” throughout. Further, in assay [12], the outcome was inactive.
On to `COCCn1c(=O)c(-c2ccc(Cl)cc2)nc2cncnc21`, for which the Potency in [1] is > 11.4 µM; in assay [3], 0.2 µM (active); in [6], > 9.22 µM; in assay [7], > 46 µM. The activity change, negative = inhibition in assay [2] was -10.8%; in assay [4], 9.96%. The activity, negative = inhibition in [5] was 1.43%. In addition, the Potency result in assay [8], in [9] and in assay [10] was “inactive” throughout. Besides, in [12], the result was inactive.

Source of the values: PubChem BioAssay (NCATS).
